Shown are actives, neighbours in structure and some others; about 3.1% of the full set was active somewhere.
TSHR antagonist – antagonists of human thyroid stimulating hormone receptor; TSHR-expressing cells, TSH-stimulated cAMP HTRF, 2 h; hits give low values; activity change, negative = inhibition, % at 11.5 µM; 330,000 compounds, 0.2% hits; AID 504810;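 active = activity change below a set negative limit, meaning inhibition stronger than a set level, cut at about -70% in these data; inconclusive = activity change between two set negative limits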
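Inhibition of cAMP made by TSHR-expressing cells under TSH stimulation (4nM final, EC80; 2 h, 37 deg C) is quantified with a one-step lysis HTRF kit, anti-cAMP cryptate versus cAMP-d2.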
PLK1 PBD block – blocks phosphopeptide binding to human PLK1 polo-box domain; P53350; Plk1 PBD binding of FITC phosphopeptide, fluorescence polarization; Potency, µM, usual class: inhibitors; 360,000 compounds, 2.8% hits; also: series mostly up to about 57 µM; nearly all actives have a fitted effect of over 65% in size
VDR inhibitor – inhibitors of human vitamin D receptor. Potency, µM, actives largely listed as inhibitors. VDR-SRC2-3 peptide fluorescence polarization, 2 h. AID 504847. 400,000 compounds, 0.93% hits
Target sequence (P11473 whole entry, looked up): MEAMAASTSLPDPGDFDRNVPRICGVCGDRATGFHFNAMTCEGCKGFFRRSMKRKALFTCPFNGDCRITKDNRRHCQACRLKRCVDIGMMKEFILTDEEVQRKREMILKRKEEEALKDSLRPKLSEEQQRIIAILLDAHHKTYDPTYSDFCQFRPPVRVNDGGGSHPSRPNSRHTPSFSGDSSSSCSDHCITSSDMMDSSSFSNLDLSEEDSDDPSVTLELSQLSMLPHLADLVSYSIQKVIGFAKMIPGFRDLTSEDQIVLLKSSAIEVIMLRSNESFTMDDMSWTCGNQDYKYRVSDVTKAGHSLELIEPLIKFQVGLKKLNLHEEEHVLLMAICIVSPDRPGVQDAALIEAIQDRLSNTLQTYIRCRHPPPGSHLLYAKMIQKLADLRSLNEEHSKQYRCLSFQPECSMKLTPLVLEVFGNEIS
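Inhibition of the VDR/SRC2-3 peptide interaction is quantified by fluorescence polarization. Compounds (23 nl, pintool) incubate with the reagents for 2 hours at ambient room temperature.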
uPA generation – inhibitors of cell surface uPA generation | cell surface uPA generation assay, qHTS | Potency, µM (series often up to 38.3 µM), most hits filed as inhibitors | 330,000 compounds, 0.31% hits | AID 540303; active = well fitted inhibition curve with a large enough effect; inconclusive = small, poorly fitted or top-dose-only effect; inactive = no such curve, though single readings can be large or run the other way; tested in mouse RAW 264.7 cells; also: nearly all actives have a fitted effect of over 55% in size
TSG101-PTAP inh – blocks PTAP/TSG101 interaction to inhibit HIV-1 budding. 340,000 tested, under 10 active. Fluorescence polarization, FITC-PTAP peptide / Tsg101 binding. Potency, µM (highest dose often 115 µM), hits mostly inhibitors; active = well fitted inhibition curve with a large enough effect in the main read-out, with a control signal flat, not every such curve was filed as active; inconclusive = small, poorly fitted or top-dose-only effect, or effect the other way, or a change in a side signal; inactive = no such curve, though single readings can be large or run the other way
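Fluorescence anisotropy tracks displacement of a FITC-tagged PTAP peptide (50 nM) from the Tsg101 binding domain (10 uM), following a 20 min room-temperature incubation at pH 7.5.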
Hits are given with their value; . = inactive; ? = inconclusive; / = no result given. Unless noted, calls follow the shape of the dose curve; as a rule, active = well fitted curve in the direction sought with a large enough effect; inconclusive = small, poorly fitted or top-dose-only effect, or another doubt; inactive = no such curve, though single readings can be large; an effect the other way counts as inactive or inconclusive.

SMILES	TSHR antagonist	PLK1 PBD block	VDR inhibitor	uPA generation	TSG101-PTAP inh
O=C(Nc1cc(S(=O)(=O)N2CCOCC2)ccc1O)c1ccc2c(c1)S(=O)(=O)c1ccccc1C2=O	.	10.6µM	?	.	.
CC(CN1CCCCC1)OC(=O)Cc1ccc(Cl)cc1 (stereo not drawn)	.	.	.	.	.
COc1cc(/C=C/C(=O)Nc2cc(C(F)(F)F)ccc2Cl)cc(OC)c1OC	.	26.7µM	.	.	.
COc1ccc(N2C(=O)c3ccc(C(=O)OC(C)C)cc3C2=O)cc1	.	2.7µM	.	.	.
CC(=O)c1cccc(NC(=O)c2ccc(C)o2)c1	.	30µM	.	.	.
CC(C)=CCC/C(C)=C/CC/C(C)=C/CSCC(=O)O	/	/	.	/	/
O=C(CSc1nnc(COc2ccccc2)o1)N1CCN(c2ccccc2)CC1	.	.	.	/	.
CC(C)Cn1c(-c2csc3c2CCCC3)n[nH]c1=S	-82	.	.	.	.
CC(=O)NNC(=S)NC(=O)c1cccc([N+](=O)[O-])c1	.	23.8µM	?	.	.
O=C(Nc1ccc(S(=O)(=O)N2CCOCC2)cc1)c1ccc(Cl)c([N+](=O)[O-])c1	/	26.7µM	.	.	.
COc1ccc(NC(=O)Nc2ccccc2SC)c(OC)c1	.	?	.	.	.
O=C(/C=C/c1ccccc1)Nc1cccc(C(=O)NCCCc2ccccc2)c1	/	.	.	?	.
CC(=O)c1ccc(NC(=S)Nc2ccc3cn[nH]c3c2)cc1	.	30µM	.	.	.
O=C(CSc1nnc(COc2ccc(Cl)cc2)o1)N1CCN(c2ccccc2)CC1	.	29.9µM	?	.	.
COc1cccc(C(=O)O/N=C(\N)c2ccccn2)c1OC	.	24µM	?	?	.
CC(=O)Nc1ccc(C(=O)CSc2nc3ccccc3n2CC(=O)N2CCCC2)cc1	.	?	79µM	/	.
COC(=O)c1sc(-c2ccccc2)cc1NC(=O)c1ccc(OC)cc1	.	.	.	.	.
COc1ccc(NC(=S)Nn2cnnc2)cc1OC	.	15µM	.	.	.
COc1cc2c(cc1OC)[C@@H](NC(=O)C(C)C)[C@H](OCc1ccccc1)C2	.	.	.	.	.
O=C(Sc1n[nH]c(=O)[nH]c1=O)c1ccccc1	/	5.3µM	?	.	.
CCOC(=O)C1CCN(C(=O)Cn2ncc3c4ccccc4n(Cc4ccccc4F)c3c2=O)CC1	/	/	.	/	/
O=c1cc(O)sc2ccccc12	.	.	.	.	.
COc1cc(/C=C2\C(=N)N3N=C(S(C)(=O)=O)SC3=NC2=O)cc(OC)c1OCCOc1ccc(C)cc1	.	21µM	?	.	.
CCOn1c(=O)c(-c2ccc(Cl)cc2)[n+]([O-])c2ccccc21	.	21.2µM	?	.	.
CCOc1ccc2c(c1)c(=O)c(C(=O)c1ccccc1)cn2Cc1ccccc1F	/	/	.	/	/
SMILES	TSHR antagonist	PLK1 PBD block	VDR inhibitor	uPA generation	TSG101-PTAP inh
CC(C)Cn1c(-c2ccccc2F)n[nH]c1=S	.	.	.	.	.
O=C1Nc2ccccc2/C1=C/c1ccccc1F	.	29.9µM	?	.	.
O=C(NC1CCCCC1)C(=S)N1CCOCC1	.	23.8µM	.	.	.
COc1ccc2cc(C3CC(c4cccs4)=NN3S(C)(=O)=O)c(Cl)nc2c1 (stereo not drawn)	.	6.7µM	.	.	.
O=C(Nc1ccc(C(=O)O)cc1)/C(=C\c1ccc2c(c1)OCO2)NC(=O)c1ccc(Br)o1	.	26.7µM	.	.	.
CCOC(=O)COc1ccc(CC)cc1C(=O)c1ccn2nc(-c3ccc(F)cc3)cc2n1	/	/	.	/	/
O=[N+]([O-])c1cc(S(=O)(=O)N2CCCCCC2)ccc1F	.	15µM	.	.	.
O=C(Cn1nc(C(=O)O)c2ccccc2c1=O)c1cc(F)ccc1F	.	17µM	?	.	.
CCOC(=O)N(C)OC(=O)Nc1ccc(Cl)c(Cl)c1	.	2.12µM	.	.	.
CCN(CC)S(=O)(=O)c1ccc2oc(C(=O)N3CCOCC3)c(C)c2c1	.	.	.	.	.
Cc1ccc(Sc2ccc(/C=C3/C(=O)NN(c4ccccc4)C3=O)o2)cc1	.	5.97µM	?	?	.
Cc1ccc(C)c(CN2CCCN(Cc3ccc(F)cc3)S2(=O)=O)c1	/	/	.	/	/
N#CCCN1CCN(C(CNS(=O)(=O)c2ccc(Cl)cc2)c2ccccc2)CC1 (stereo not drawn)	.	.	.	.	.
Cc1ccccc1N1CC(c2nnc(NC(=O)c3ccco3)s2)CC1=O (stereo not drawn)	/	/	.	/	/
Cc1ccc(Cc2c(C)[nH]c(=S)[nH]c2=O)cc1	.	.	.	.	.
Cc1ccc(/C=C2\SC(=S)N(C(Cc3ccccc3)C(=O)O)C2=O)cc1 (stereo not drawn)	.	?	50µM	.	.
N/C(=N\OC(=O)c1ccc(Cl)cc1Cl)c1ccncc1	.	.	.	?	.
CC(C)(C)OC(=O)N1CCC(c2c(C(=O)NCc3ccco3)cnn2-c2ccc(F)cc2F)CC1	/	/	.	/	/
COc1cc(C(=S)N2CCOCC2)ccc1OS(=O)(=O)c1ccccc1[N+](=O)[O-]	.	15µM	.	.	.
COc1ccc(NC(=O)c2ccccc2SC)cc1	.	.	.	.	.
CCOc1c(Cl)cc(CNc2ccc(S(N)(=O)=O)cc2)cc1OC	.	.	.	.	.
Cc1ccc(/C=C2\SC(N3CCCCC3)=NC2=O)cc1	.	24µM	?	.	.
Cc1cc2c(cc1Cl)N(C(=O)Nc1ccnc3ccccc13)CC2	.	/	?	/	/
CC1CCN(S(=O)(=O)c2csc(C(N)=O)c2)CC1	/	/	.	/	/
COc1cc(/C=C/C(=O)Nc2nnc(C(C)(C)C)s2)cc(OC)c1OC	.	23.8µM	.	.	.
CN(CC(=O)Nc1ccc(Cl)c(C(F)(F)F)c1)C(=O)CCNC(=O)c1ccco1	.	.	.	.	.
CCC1CCc2c(sc(NC(=O)c3cnccn3)c2C(N)=O)C1 (stereo not drawn)	.	2.99µM	?	.	.
Cc1cccc(-c2nsc(SCC(=O)NCC3CCCO3)n2)c1 (stereo not drawn)	.	8.44µM	.	.	.

Source: PubChem BioAssay
